Screening data deposited in PubChem by National Center for Advancing Translational Sciences (NCATS).
FLuc counter: qHTS profiling assay for firefly luciferase inhibitor/activator using purifed enzyme and Km concentrations of substrates (counterscreen for miR-21 project); purified FLuc, Km substrates, luminescence inhibition; 360,000 tested, 6.9% active; Luciferin 4-monooxygenase (Photinus pyralis), P08659; Potency, µM (doses to about 57.5 µM), without a hit: top-dose activity change, negative = inhibition, hits mostly inhibitors;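 also: plate controls were vehicle for no effect and reference inhibitor for full effect; nearly all actives have a fitted effect of over 55% in size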
Target sequence (P08659 whole entry, looked up): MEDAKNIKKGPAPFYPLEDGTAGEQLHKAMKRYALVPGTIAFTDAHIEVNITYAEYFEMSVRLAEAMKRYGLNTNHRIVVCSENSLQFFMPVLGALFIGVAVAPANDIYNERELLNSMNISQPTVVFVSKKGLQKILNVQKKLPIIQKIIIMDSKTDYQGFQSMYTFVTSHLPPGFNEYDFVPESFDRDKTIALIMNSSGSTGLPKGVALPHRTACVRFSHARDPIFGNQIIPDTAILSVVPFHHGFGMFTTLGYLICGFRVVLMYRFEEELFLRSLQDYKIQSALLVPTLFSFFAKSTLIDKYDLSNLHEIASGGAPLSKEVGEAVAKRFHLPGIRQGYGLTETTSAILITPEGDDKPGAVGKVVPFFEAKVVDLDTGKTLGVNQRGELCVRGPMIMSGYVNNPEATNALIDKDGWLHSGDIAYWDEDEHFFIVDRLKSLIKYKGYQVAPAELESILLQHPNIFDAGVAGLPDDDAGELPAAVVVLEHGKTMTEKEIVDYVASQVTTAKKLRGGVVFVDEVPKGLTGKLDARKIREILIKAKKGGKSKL
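Purified P. pyralis luciferase (10nM final) with 10uM D-luciferin and 10uM ATP (Km levels) in 50mM Tris acetate pH 7.5, 10mM Mg acetate, 0.01% Tween-20, 0.05% BSA; qHTS 6-point titration, ~60 µM downward; luminescence read.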
NPC1 promoter act: qHTS Assay for NPC1 Promoter Activators; Huh7 NPC1 promoter luciferase reporter, 24 h; 320,000 tested, 2.4% active; AID 485313, 2010; Potency, µM (top dose mostly 9.22 µM), for inactives: at the top dose activation, most hits filed as activators; also: % of control where 0% means no effect; nearly all actives have a fitted effect of over 60% in size
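Stable NPC1-promoter luciferase Huh7 line; cpd (DMSO) 24 h, 37 °C, 5% CO2; Amplite luciferase reagent 10 min RT; luminescence readout. qHTS format.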
Rab9 promoter act: qHTS Assay for Rab9 Promoter Activators; Huh7 Rab9 promoter-luciferase reporter, luminescence, 24 h; Potency, µM (highest dose often 9.22 µM), without a hit: top-dose activation, negative = inhibition, most hits filed as activators; 320,000 tested, 2.8% active; AID 485297, 2010; also: % of control where 0% means no effect; nearly all actives have a fitted effect of over 60% in size
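Steps: seed 1500 Huh7 Rab9-luc cells per well, rest 2 h at 37 °C; add compound in DMSO; incubate 24 h; add luciferase reagent, 10 min ambient; read luminescence.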
SMN2 splice enh: qHTS Assay for Enhancers of SMN2 Splice Variant Expression; HEK293 SMN2-luciferase splicing reporter, luminescence, 30-36 h; Potency, µM (doses to about 46.1 µM), inactives show at the highest dose activity change, positive = activation, hits mostly activators; 210,000 tested, 2.8% active; also: % of control where 0% means no effect; nearly all actives have a fitted effect of over 55% in size
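qHTS luciferase splicing reporter: luminescence rises when SMN2 exon 7 is included in transfected HEK293 cells. Compound exposure lasted 30-36 h at 37C, with 4.5 mM final sodium butyrate as control, followed by a ONE-Glo read.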
ELG1 genotox: qHTS screen for small molecules that induce genotoxicity in human embryonic kidney (HEK293T) cells expressing luciferase-tagged ELG1; 330,000 tested, 1.3% active; AID 504466, 2011; Potency, µM (doses to about 46 µM), for the others: at the top dose activity change, positive = activation, actives largely listed as activators; HEK293T ELG1-luciferase reporter, luminescence, 16 h; also: % of control where 0% means no effect; nearly all actives have a fitted effect of over 60% in size
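After overnight (16 hr) compound treatment at 37 °C, ELG1-luciferase HEK293T cells were lysed with ONE-Glo; luminescence quantified 30 min later at room temperature.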
An asterisk follows results filed as active; ? = inconclusive; nt = no result given. Hits are enriched below; roughly 7.4% of the tested compounds scored in any of these assays. Calls follow the shape of the dose curve; as a rule, active = well fitted curve in the direction sought with a large enough effect; inconclusive = small, poorly fitted or top-dose-only effect, or another doubt; inactive = no such curve, though single readings can be large; an effect the other way counts as inactive or inconclusive. Potency is read from the fitted curve at half-maximal effect.

SMILES	FLuc counter	NPC1 promoter act	Rab9 promoter act	SMN2 splice enh	ELG1 genotox
C/C(=N\Nc1nncc2ccccc12)c1cccc(OC(F)F)c1	1.07µM*	1µM*	1.12µM*	nt	2.91µM*
COCCNC(=O)COC(=O)c1cc(-c2ccc(OC)cc2)nc2ccccc12	10.7µM*	12.6%	14.3%	?	2.2%
Cc1ccc(SCc2nc(N)nc(Nc3ccccc3C)n2)c(C)c1	26.9µM*	4.8%	5.5%	-14.3%	2.1%
CCOC(=O)c1c(C)[nH]c(C)c1S(=O)(=O)N(C)CC(=O)N1CCN(c2ccccc2OC)CC1	7.9%	nt	nt	nt	nt
Cc1nc(NC(=O)c2ccccc2)sc1-c1csc(NCc2ccccc2)n1	?	-2.9%	2.1%	0.7%	-4.4%
C/C(CC(=O)Nc1ccc(Cl)c(C(F)(F)F)c1)=N\NC(=O)c1cccc(O)c1	-11.9%	-1.8%	0.3%	12.6%	-3.2%
COc1ccc2c(Sc3ccccc3)c(C(=O)NCc3cc(Br)ccc3OC)[nH]c2c1	-7.5%	nt	nt	nt	nt
COc1cccc(C(=O)c2sc(NC(C)C)nc2N)c1	-13.3%	-6.5%	-1.0%	20µM*	-5.2%
Cc1ccc(C2=Nc3ccccc3N=C(C(Cl)Cl)C2)cc1	9.53µM*	3.16µM*	3.16µM*	-67.1%	?
O=C(c1ccccc1-c1nc(-c2ccc(Cl)cc2)no1)N1CCCC1	19µM*	?	3.16µM*	-15.5%	?
COc1ccccc1N=C1NC(=O)/C(=C/c2ccc(N(C)C)cc2)S1	1.07µM*	-10.7%	4.1%	nt	?
CCOC(=O)c1ccc(NC(=O)CCn2c(=O)c3cccn3c3cccnc32)cc1	1.1%	nt	nt	nt	nt
COc1cccc(C=Nc2cc(C)cc(C)c2)c1O	1.7%	1.1%	-3.0%	6.1%	0.0%
COc1ccc(Cc2nnc(NC(=O)c3cccs3)s2)cc1	?	-0.1%	0.9%	-7.0%	?
COC(=O)c1ccccc1NC(=O)c1noc2c1CCCC2	16.9µM*	6.8%	4.9%	10.7%	8.1%
O=C(O/N=C1\CCCc2ccccc21)c1cccs1	1.35µM*	0.0%	-4.6%	0.2%	-2.8%
COC(=O)c1sc(NC(=O)COc2ccccc2OC)nc1C	?	13.0%	13.8%	-11.5%	2.1%
CC1CCc2c(sc3ncnc(NCc4cccnc4)c23)C1 (stereo not drawn)	26.9µM*	5.9%	-7.9%	29.3%	-0.4%
CCOc1ccc(C(=O)/C=C/Nc2ccc(S(=O)(=O)Nc3onc(C)c3C)cc2)cc1	15.1µM*	-0.6%	14.1%	?	?
COc1ccc2c(c1)c1c(c(=O)n(-c3ccccc3C)c(=O)n1Cc1cccc(C(F)(F)F)c1)n2C	-2.7%	nt	nt	nt	nt
CCc1ccc(NC(=O)N(Cc2c[nH]c3ccccc23)C2CCCCC2)cc1	-2.4%	nt	nt	8.7%	nt
COc1ccc(Cl)cc1Nc1nc(-c2cccnc2)cs1	?	0.5%	-3.1%	nt	-0.1%
Cc1ccc(NC(=S)NC(=O)/C=C/c2ccco2)c(O)c1	?	-2.9%	12.6%	14.2%	5.8%
Cc1cn(CCC(=O)Nc2ccc(N3CCOCC3)cc2)c2ccccc12	13.5µM*	?	?	nt	?
Fc1ccc(C(CCCn2nnc(-c3cccnc3)n2)c2ccc(F)cc2)cc1	-0.8%	-0.3%	4.7%	nt	-10.3%
SMILES	FLuc counter	NPC1 promoter act	Rab9 promoter act	SMN2 splice enh	ELG1 genotox
CCOc1ccccc1-c1nc(-c2ccncc2)no1	-19.4%	nt	nt	-5.1%	nt
COc1cccc(C(=O)Nc2nnc(-c3cccs3)s2)c1	1.9µM*	?	3.16µM*	5.62µM*	0.82µM*
CSc1nc(-c2ccc(N(C)C)cc2)c(C#N)c(=O)n1C	12µM*	?	?	nt	?
Cc1c(C(=O)NCCc2ccc3c(c2)OCCO3)oc2ccccc12	19µM*	-1.9%	9.4%	-13.5%	-1.1%
O=C(Nc1nnc(-c2ccc3c(c2)CCCC3)o1)c1ccccc1	19µM*	4.3%	-5.8%	-48.1%	?
O=C(Nc1ccc(-n2ccc(C(F)(F)F)n2)cc1)c1cccs1	10.7µM*	2.82µM*	3.16µM*	nt	?
